Compounds without any hit were thinned out: in the full panel of roughly 83,000, 20% have a hit.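 Method: cells in 96-well plates; compound added at one concentration; 48 h incubation; percent growth measured; values under 10 scored active.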 Active and inactive are the calls of the source.

The experiment relates to MDA-MB-468 breast. The experiment can be described thus: NCI-60 one-dose screen, 48 h (100 = growth as untreated, 0 = no growth, -100 = all killed). The note with it: 10 µM unless noted.
For `N#Cc1cccc(CN2CCC3=C(C2)C(=O)N(Cc2ccc(Cl)cc2)C2=NCCN23)c1`, the growth was -14.9% (active).

For the compound `Cc1cccc2c1NC(=O)[C@@]21[C@H](C(=O)c2ccccc2)[C@]2(C(=O)Nc3ccccc32)[C@H]2CCCN21`, the growth was 22.2% [100 µM] (inactive). Then `CCNC(=O)Oc1ccc(/C(=C(/C)c2ccccc2)c2ccc(OCCN3CCCC3)cc2)cc1`, with 80.3% (inactive); and `Cc1ccc2oc(=O)cc(-c3cc(-c4cc5ccccc5oc4=O)nc(N)c3C#N)c2c1`, with 68.7% (inactive). Next, `O=C(Nc1ccc2c(O)cc(S(=O)(=O)O)cc2c1)c1ccc([N+](=O)[O-])cc1`: 95.4% (inactive). Then `COc1cc(/C=C/C(=O)c2ccc(NC(=O)CSc3nnc(-c4ccc(Cl)cc4)n3-c3ccccc3)cc2)cc(OC)c1OC`, with 72.9% (inactive); and `CN(C)CCCC(C#N)c1ccccc1` (stereo not drawn), with 108% (inactive). On to `CN(C)C(=O)Nc1nc2cc(Cl)c(Cl)cc2[nH]1`, for which the growth is -13.4% (active).

In the case of `Nc1c(C(=O)Nc2cccc3cnccc23)sc2nc3c(cc12)CN(Cc1ccccc1)CC3`, the growth is 94.8% (inactive). Turning to `COc1ccc(OC)c(/C=C/c2nc(SC)n(-c3ccc(Cl)cc3)n2)c1`, the growth is 25.2% (inactive). Take `CCCCn1sc(=O)n(Cc2ccc(CNC(=O)OCc3ccc4c(Cl)cc(Cl)c(O)c4n3)cc2)c1=O`: the growth is 72.4% (inactive). Then `CCCCCc1ccc(S(=O)(=O)Nc2cccc(-c3csc(NC(=O)CN4CCN(CCO)CC4)n3)c2)cc1`, with 84.8% (inactive); and `O=C(CCCOc1ccc(Br)cc1)Nc1ncc(Cc2ccc(F)cc2)s1`, with 57% (inactive).

(Values after PubChem BioAssay (NCI).)
